Assay outcomes from PubChem BioAssay.
Most compounds without a hit are left out; they make up all but 1.4% or so of the library.
GLS inh: inhibitors of human glutaminase (GLS) | O94925 | GLS enzymatic activity, qHTS titration | Potency, µM (doses to about 45.5 µM), inactives show top-dose activity change, negative = inhibition, usual class: inhibitors | actives 0.21% (n = 410,000); further: potency means the concentration at half of the fitted maximal effect; on the % scale 0 is the no-effect control and ±100 the full control effect
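hKGA; 45 mM KH2PO4 pH 8.2 + 0.02% Tween-20; cpd via pin tool; 1 mM Gln soln; GluOx/HRP/Amplex Red; RT 30 min; fluor. t0 & final.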
N370S GC: N370S glucocerebrosidase modulation, Gaucher chaperone candidate | N370S GC spleen homogenate, 4MU-glucoside fluorescence | actives 0.092% (n = 330,000) | Potency, µM (doses to about 59.4 µM), for the others: top-dose activity change, negative = inhibition, usual class: inhibitors | P04062;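 further: potency means the concentration at half of the fitted maximal effect; 0% = full enzyme activity and -100% = no enzyme basal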
p53 reactivator: restores transcriptional activity of mutant p53. H1299 p53-A138V BP100-luciferase reporter, luminescence, 24 h. Potency, µM (top dose mostly 92.2 µM), for inactives: at the highest dose activity change, positive = activation, actives largely listed as activators. actives 0.063% (n = 320,000); further: potency means the concentration at half of the fitted maximal effect; % of control where 0% means no effect; nearly all actives have a fitted effect of over 45% in size
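H1299 (p53-null), stable ts p53-A138V + BP100-Luc; 1000 cells/well, Opti-MEM/10% FBS; cpd 4 pt, 1:5; 24 h, 37 deg C, 5% CO2; detection reagent 10 min RT; luminescence.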
TCR act: activates T cell receptor signaling; AID 504894; Potency, µM (titrated, usually from 9.22 µM), for inactives: top-dose activation of IL-2 secretion, actives largely listed as activators; primary human leukocytes, anti-CD3, IL-2 HTRF, 48 h; 330,000 tested, under 10 active; further: % of control where 0% means no effect
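HTRF read-out of IL-2 secretion: europium cryptate donor excited at 320nm, d2 acceptor emission at 665nm. Cells were primary human leukocytes incubated 48 hr with compounds and a-CD3 beads, supplying TCR signal only.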
BRCA1 expr up: BRCA1 expression activation | MCF7-BRCA1-FFLuc reporter, luminescence, 48 h; response scale: scaled: vehicle 0%, 10 µM genistein 100% | Potency, µM (series often up to 46.1 µM), for the others: top-dose activation, usual class: activators | actives 1.1% (n = 380,000) | AID 624202; further: potency means the concentration at half of the fitted maximal effect; nearly all actives have a fitted effect of over 80% in size
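Activators of BRCA1 expression were detected as increased firefly luciferase luminescence in engineered MCF7 cells after 48 h compound incubation. Signals were scaled to genistein 10 microM as full activation.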
TSHR antagonist: blocks TSH signaling through the human TSH receptor; P16473; TSHR-expressing cells, TSH-stimulated cAMP HTRF, 2 h; hits give low values; activity change, negative = inhibition, % at 11.5 µM; actives 0.2% (n = 330,000); AID 504810;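 active means activity change below a set negative limit, meaning inhibition stronger than a set level, cut at about -70% in these data; inconclusive means activity change between two set negative limits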; further: on the % scale 0 is the no-effect control and ±100 the full control effect
Target sequence (P16473 whole entry, looked up): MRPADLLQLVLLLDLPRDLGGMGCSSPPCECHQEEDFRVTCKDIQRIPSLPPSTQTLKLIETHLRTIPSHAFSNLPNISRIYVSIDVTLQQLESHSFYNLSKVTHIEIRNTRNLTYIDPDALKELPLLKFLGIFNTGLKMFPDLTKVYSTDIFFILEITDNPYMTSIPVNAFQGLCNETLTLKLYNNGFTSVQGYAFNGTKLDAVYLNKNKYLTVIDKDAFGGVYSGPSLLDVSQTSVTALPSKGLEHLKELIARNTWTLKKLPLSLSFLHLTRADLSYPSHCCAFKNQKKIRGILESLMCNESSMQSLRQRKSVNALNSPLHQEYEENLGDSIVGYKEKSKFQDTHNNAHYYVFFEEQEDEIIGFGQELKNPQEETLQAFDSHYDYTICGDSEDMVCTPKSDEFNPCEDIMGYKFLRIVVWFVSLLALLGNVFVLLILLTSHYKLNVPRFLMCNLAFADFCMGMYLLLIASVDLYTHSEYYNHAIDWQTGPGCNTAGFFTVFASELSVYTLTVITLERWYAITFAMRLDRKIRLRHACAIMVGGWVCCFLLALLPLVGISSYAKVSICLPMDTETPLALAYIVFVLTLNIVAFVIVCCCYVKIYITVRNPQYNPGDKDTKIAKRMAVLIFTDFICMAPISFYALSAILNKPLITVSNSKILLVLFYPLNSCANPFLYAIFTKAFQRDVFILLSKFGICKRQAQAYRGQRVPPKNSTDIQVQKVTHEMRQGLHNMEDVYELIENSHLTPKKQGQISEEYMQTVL
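TSHR-expressing cells were treated with compounds, then stimulated with TSH at EC80 (4nM final) for 2 hours at 37 deg C. Cellular cAMP was measured by HTRF competition between lysate cAMP and cAMP-d2 for a cryptate-labelled anti-cAMP antibody.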
* = called active by the depositor; ? = inconclusive; · = not tested or not shown; [ ] = another dose, or the depositor's remark. Unless noted, the call rests on the fitted dose curve; in most records, active means well fitted curve in the direction sought with a large enough effect; inconclusive means small, poorly fitted or top-dose-only effect, or another doubt; inactive means no such curve, though single readings can be large; an effect the other way counts as inactive or inconclusive.

SMILES	GLS inh	N370S GC	p53 reactivator	TCR act	BRCA1 expr up	TSHR antagonist
CCOc1c2c(c(-c3ccc4c(c3)OCO4)c3cc(OC)c(OC)cc13)C(=O)OC2	·	·	·	·	-50.7%	·
O=C(NC1CCCC1)c1cc(-c2ccccc2Cl)on1	0.7%	3.8%	?	0.9%	?	-10.4
O=C(CCSc1ccccc1)NCCSCc1ccccc1	10.1%	2.9%	7.9%	-0.8%[46.1 µM]	3.8%	0.2
CCC(=O)c1cn(CC(=O)NCc2ccco2)c2ccccc12	-3.7%	?	·	-3.8%	11.2µM*	·
COc1cccc(NC(=O)Nc2ccccc2Br)c1	-0.8%	?	8.4%	5.0%	10µM*	26.5
Nc1ncnc2c1nc(Sc1ccc(Cl)cc1)n2[C@H]1OC2COP(=O)(O)O[C@@H]2C1O (stereo partly drawn)	·	·	·	·	·	-6.5
CCOc1ccc(NC(=O)CSc2nnc3c(n2)[nH]c2ccc(S(=O)(=O)N(C)C)cc23)cc1	·	·	·	·	23.3%	·
Cc1ccc(S(=O)(=O)N(CC(=O)Nc2c(C)cccc2C)c2cccc(Cl)c2)cc1	-6.3%	·	·	·	·	·
O=C1c2ccccc2S(=O)(=O)N1CC1CC(c2ccccc2Cl)=NO1 (stereo not drawn)	-2.4%	6.8%	?	-4.9%	5.01µM*	14.0
Clc1ccccc1-c1ccc2ncnc(NCCN3CCOCC3)c2c1	·	-8.9%	·	·	·	·
Cc1ccc(NC(=O)CCc2ccccc2)cc1C	1.1%	·	·	·	12.6µM*	·
Cc1ccc(S(=O)(=O)N2CCN(c3nc(-n4c(=O)[nH]c5ccccc54)nc4ccccc34)CC2)cc1	·	·	·	·	-19.7%	·
COc1cccc(COc2ccc3c(C)cc(=O)oc3c2)c1	-2.9%	4.9%	?	-15.3%	2.82µM*	0.9
CCc1ccccc1NC(=O)CSc1nc2n[nH]c(C)c2c(=N)n1-c1ccc(OC)cc1	11.2µM*	2.0%	-7.6%	-3.1%	-42.8%	-9.5
CCN(CCn1cccn1)C(=O)c1cc(COc2ccccc2SC)on1	4.7%	-1.9%	23.3%	-0.8%	11.2µM*	-7.2
Nc1c(Cl)cc(C=O)cc1Cl	·	·	·	·	10.6%	·
CCCCCCOc1ccc(C(=N)N(CCCC)CCCC)c2ccccc12	-2.7%	·	·	·	·	·
COc1cc(C2Sc3ccccc3NC3=C2C(=O)OC3)cc(OC)c1OC (stereo not drawn)	-17.8%	-27.3%	-11.7%	1.2%[46.1 µM]	-76.2%	-4.6
CCOC(=O)CNC(=O)c1sc(NC(=O)c2ccccc2F)nc1C	-3.7%	2.8%	-9.7%	0.3%	?	7.1
O=C(NCCN1CCOCC1)c1ccc2c(c1)N(Cc1cccc(F)c1)C(=O)c1ccccc1S2	-16.8%	?	8.9%	10.1%	-21.9%	-14.4
c1ccc(-c2nc(NC3CCCC3)c3ccccc3n2)cc1	3.2%	15.8µM*	-4.9%	5.1%	-32.9%	36.6
CC(C)c1ccc(C2CC(=O)c3cnc(NC(=O)c4ccco4)nc3C2)cc1 (stereo not drawn)	0.0%	5.9%	?	-3.0%	10µM*	-12.4
O=C(NCCc1cccs1)c1ccc(Cl)c(Cl)c1	-3.7%	-2.7%	16.5%	3.8%	3.98µM*	-6.9
Cc1cc(-c2nc(-c3ccc(C(C)(C)C)cc3)no2)no1	1.0%	7.4%	19.5%	2.4%	7.08µM*	-10.0
COc1ccc(CCNc2nc(-c3ccc(F)cc3)c(CC(=O)O)s2)cc1OC	11.2µM*	-3.1%	0.6%	7.4%	-15.3%	4.3
SMILES	GLS inh	N370S GC	p53 reactivator	TCR act	BRCA1 expr up	TSHR antagonist
COc1cc(-c2nc3ccc(C)cn3c2Nc2ccc3c(c2)OCCO3)ccc1O	12.6µM*	?	-4.9%	2.6%	-15.8%	0.8
COc1ccc(NC(=O)C2CCN(C(=O)C3CC(=O)N(c4ccc(C)cc4)C3)CC2)cc1 (stereo not drawn)	3.6%	3.4%	-10.3%	6.4%	-23.4%	5.3
CC1CCC(NC(=O)C2COc3ccccc3O2)CC1 (stereo not drawn)	12.0%	23.9%	8.9%	1.7%	10µM*	62.8
O=C(NCc1cccs1)c1ccc(N2CCCCC2)nc1	-3.6%	12.3%	·	·	7.94µM*	·
Cc1cccc(Nc2ncc3c(n2)CC(C)CC3=O)c1 (stereo not drawn)	-4.1%	5.7%	?	-0.4%	5.01µM*	-4.8
CCOC(=O)c1ccc(CNCc2ccccc2)cc1	1.1%	-5.1%	?	1.1%[46.1 µM]	11.2µM*	17.8
O=C(Cc1ccc(OCCc2ccccc2)cc1)NO	·	·	·	·	32.1%	·
CCCCCCCCCCCCCCCCCCCCCCCCCCCCCC	·	-5.3%	·	·	·	·
CCn1ccnc1CN(C)Cc1cn(-c2cc(C)ccc2C)nc1-c1ccccc1	11.2%	14.1µM*	2.0%	-0.1%	-62.8%	-26.7
O=C(NC1CCCC1)c1cc(-c2ccccc2O)on1	-6.7%	-4.9%	?	3.5%	2.82µM*	2.5
CC(=O)c1ccc(NC(=O)c2cc(Cl)sc2Cl)cc1	-1.4%	8.5%	?	2.6%[46.1 µM]	3.98µM*	-4.3
COc1ccccc1CCNC(=O)C(C)Sc1nc(-c2ccccc2)cc(C(F)(F)F)n1 (stereo not drawn)	1.4%	·	·	·	-16.8%	·
C=C1C=C(C(F)(F)F)n2ncc(C(=O)NCc3ccc(F)cc3)c2N1	·	·	·	·	-9.6%	·
O=c1[nH]c2c(-c3nc(-c4ccc(Cl)cc4)cs3)c(O)cn2c2ccccc12	·	·	·	·	-8.5%	·
CCOC(=O)c1[nH]c(C)c(C(=O)Nc2ccc(C)c(F)c2)c1C	-7.7%	-1.0%	-10.2%	-3.1%	-60.6%	0.0
COc1cccc(Nc2ccc(C(=O)O)cc2N)c1	3.16µM*	?	?	-2.6%	92.3%	-25.9
COc1ccc(OC)c(CCNC(=O)CCCn2c(=O)c3cccn3c3ccccc32)c1	-0.1%	·	·	·	·	·
Cc1ccc(S(=O)(=O)NC(=O)Nc2ccc(N(C)C)cc2)cc1	14.3%	5.1%	21.5%	66.7%	-59.5%	-75.4*
COc1ccc(NC(=O)Nc2ccc3c(c2)CCC3)cc1	-3.1%	?	10.2%	6.1%	2.51µM*	2.0
Cc1nc(NC(=O)Nc2ccc(Cl)cc2)sc1C	1.3%	-2.2%	18.7%	2.2%	5.62µM*	-7.1
C/C=C/C=C/C(=O)[C@@H]1[C@@H]([C@]2(C)OC(=O)C(C)=C2O)[C@H]2/C(=C(O)/C=C/C=C/C)C(=O)[C@]1(C)C(=O)C2(C)O (stereo partly drawn)	10µM*	-10.3%	14.8%	-0.7%	2.3%	-9.5
CCN(CC)c1nc(NC2CCN(C)CC2)c2cc(OC)c(OC)cc2n1	·	·	·	·	-10.5%	·
C(=Nc1ccc(/C=C/c2ccnc3ccccc23)cc1)c1ccc2c(c1)OCO2	·	·	·	·	14.6%	·
Cc1ccnc(NC(=O)c2ccc(Cl)c(S(=O)(=O)N3CCCC3)c2)c1	-10.3%	2.0%	6.8%	1.3%	7.08µM*	-7.6
CC[C@H](C)[C@H](NC(=O)[C@H](Cc1ccc(O)cc1)NC(=O)[C@@H](NC(=O)[C@H](CCCN=C(N)N)NC(=O)[C@@H](N)CC(=O)O)C(C)C)C(=O)N[C@@H](Cc1cnc[nH]1)C(=O)N1CCC[C@H]1C(=O)N[C@@H](Cc1ccccc1)C(=O)N[C@@H](Cc1cnc[nH]1)C(=O)N[C@@H](CC(C)C)C(=O)O	·	-6.8%	·	·	·	·
